Screening results: PubChem, National Center for Advancing Translational Sciences (NCATS)
Compounds with a hit are over-represented: about 2.8% of the library has one in this group of screens.
IP6K1 inhibitor = Primary qHTS assay for small molecule inhibitors of Inositol hexaphosphate kinase 1 (IP6K1); Inositol hexakisphosphate kinase 1 (Homo sapiens), Q92551; IP6K1 kinase, ADP-Glo luminescence, 2 h; active compounds read low; activity change, % (series mostly up to about 58 µM); 140,000 tested, 0.81% active; in the data active = activity change below about -25%; note: % is set by controls: 0 for no effect and ±100 for the full control effect
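ADP-Glo luminescence measures ADP made by human IP6K1 during a 2 h RT reaction with ATP/IP6 (mix at 1.3 mM/130 uM); top library doses 57.5 and 19.1 uM final.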
SNCA expr inh = Primary qHTS assay for inhibitors of alpha-synuclein gene (SNCA) expression. 140,000 tested, 0.17% active. Potency, µM (top dose mostly 57.2 µM), without a hit: at the top dose activity change, negative = inhibition, usual class: inhibitors. HEK-293 SNCA-luciferase knock-in, luminescence, 24 h. AID 1671194, 2021;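 note: potency is the fitted concentration of half-maximal effect; plate controls were DMSO cells for no effect and cell-free wells for full effect; nearly all actives have a fitted effect of over 45% in size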
KDM5B inh = Primary screen for KDM5B Histone Demethylases FDH-coupled qHTS | KDM5B demethylase, FDH-coupled NADH fluorescence (FDH is formaldehyde dehydrogenase) | Potency, µM (titrated, usually from 57.7 µM), hits mostly inhibitors | 220,000 tested, 2.6% active; note: potency is the fitted concentration of half-maximal effect; 0% is about no effect; nearly all actives have a fitted effect of over 70% in size
Target sequence (Q9UGL1 whole entry, looked up): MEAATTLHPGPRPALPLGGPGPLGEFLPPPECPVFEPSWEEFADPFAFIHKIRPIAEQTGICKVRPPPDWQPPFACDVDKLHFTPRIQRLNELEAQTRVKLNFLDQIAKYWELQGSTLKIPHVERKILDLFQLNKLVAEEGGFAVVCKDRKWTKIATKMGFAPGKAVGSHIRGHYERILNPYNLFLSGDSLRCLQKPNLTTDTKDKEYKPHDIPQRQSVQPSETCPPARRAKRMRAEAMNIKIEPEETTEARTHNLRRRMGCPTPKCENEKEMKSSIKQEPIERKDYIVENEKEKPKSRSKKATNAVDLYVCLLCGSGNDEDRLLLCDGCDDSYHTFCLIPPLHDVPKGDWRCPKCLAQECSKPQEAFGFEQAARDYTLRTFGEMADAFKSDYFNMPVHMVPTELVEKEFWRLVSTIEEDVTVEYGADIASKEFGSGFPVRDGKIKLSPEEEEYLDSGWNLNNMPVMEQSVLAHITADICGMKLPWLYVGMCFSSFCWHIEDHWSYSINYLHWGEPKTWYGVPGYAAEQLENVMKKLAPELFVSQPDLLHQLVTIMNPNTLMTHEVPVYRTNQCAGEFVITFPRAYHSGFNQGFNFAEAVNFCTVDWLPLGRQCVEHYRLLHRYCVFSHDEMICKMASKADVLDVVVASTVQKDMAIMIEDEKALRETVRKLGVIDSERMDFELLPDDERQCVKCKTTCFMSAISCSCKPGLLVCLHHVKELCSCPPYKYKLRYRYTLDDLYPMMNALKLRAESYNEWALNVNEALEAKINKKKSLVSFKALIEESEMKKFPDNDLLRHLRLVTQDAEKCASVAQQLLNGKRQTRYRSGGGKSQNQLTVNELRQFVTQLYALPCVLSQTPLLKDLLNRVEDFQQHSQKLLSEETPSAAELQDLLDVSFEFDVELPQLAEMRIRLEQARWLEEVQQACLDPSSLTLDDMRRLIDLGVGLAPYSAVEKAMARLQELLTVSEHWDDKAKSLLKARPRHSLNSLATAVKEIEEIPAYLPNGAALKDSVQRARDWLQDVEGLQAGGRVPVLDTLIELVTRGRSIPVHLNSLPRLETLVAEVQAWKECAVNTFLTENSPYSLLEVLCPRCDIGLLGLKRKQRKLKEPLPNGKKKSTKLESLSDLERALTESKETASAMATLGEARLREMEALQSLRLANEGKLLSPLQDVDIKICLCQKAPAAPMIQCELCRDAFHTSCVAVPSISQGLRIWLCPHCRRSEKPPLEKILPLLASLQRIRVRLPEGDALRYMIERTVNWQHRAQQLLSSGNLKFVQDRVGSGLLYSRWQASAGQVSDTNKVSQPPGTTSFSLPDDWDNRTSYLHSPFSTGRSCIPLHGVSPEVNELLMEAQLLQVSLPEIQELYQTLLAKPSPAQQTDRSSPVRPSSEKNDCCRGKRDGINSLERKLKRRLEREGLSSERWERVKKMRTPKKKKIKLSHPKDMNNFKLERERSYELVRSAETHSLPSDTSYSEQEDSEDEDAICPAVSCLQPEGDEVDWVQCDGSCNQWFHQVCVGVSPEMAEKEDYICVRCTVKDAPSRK
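Inhibition is measured as reduced NADH fluorescence generation from FDH coupling to formaldehyde release. Truncated KDM5BΔAP at 200 nM final acts on H3K4me3 peptide (12.5 µM in substrate mix) in pH 7.5 HEPES buffer with Tween-20, 30 min, room temperature.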
HEK293 viab = GF-AFC viability counterscreen for inhibitors of alpha-synuclein gene (SNCA) expression; Potency, µM (top dose mostly 57.1 µM), for inactives: at the highest dose activity change, negative = cytotoxicity, most hits filed as cytotoxic; HEK-293-SNCA-luc viability, GF-AFC fluorescence, 24 h; 150,000 tested, 0.12% active; AID 1671193, 2021;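 note: potency is the fitted concentration of half-maximal effect; 0% = DMSO-treated cells and -100% = medium-only wells without cells; nearly all actives have a fitted effect of over 30% in size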
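Cytotoxicity counterscreen: after 24 h compound treatment of genome-edited SNCA-luciferase HEK-293 cells, live-cell protease substrate GF-AFC read by fluorescence after 30 min; activity scaled between DMSO (0%) and medium-only (-100%), curves Hill-fitted.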
Numbers without * were called inactive; i = inactive; ? = inconclusive; . = no result shown; [ ] = dose if it differs, or a comment. Unless noted, calls come from the whole dose curve; as a rule, active = well fitted curve in the direction sought with a large enough effect; inconclusive = small, poorly fitted or top-dose-only effect, or another doubt; inactive = no such curve, though single readings can be large; an effect the other way counts as inactive or inconclusive.

SMILES	IP6K1 inhibitor	SNCA expr inh	KDM5B inh	HEK293 viab
Cn1nc(C(=O)NCC(=O)N2CCCCCNC(=O)CC2c2ccccc2)c2ccccc21 (centres undefined)	-13	-3%	28µM*	3%
Cc1cccc(-c2nc3ccccc3c(C)c2C#N)c1	.	.	i	.
CC(C)C(C)NC(=O)CSc1ccc2ccccc2n1 (centres undefined)	.	.	i	.
CCc1ccc(N2CC(c3noc(-c4nccc5ccccc45)n3)CC2=O)cc1 (centres undefined)	6	-26%	32µM*	0%
c1ccc(CCc2nc3nccc(-c4ccco4)n3n2)cc1	-11	17%	25µM*	1%
CCS(=O)(=O)c1ncc(Cl)c(C(=O)Nc2ccccc2)n1	-7	2.2µM*	?	7.1µM*
O=C(NCc1ccncc1)c1ccc(-c2ccc(N3CCCCC3)nc2)cc1	-11	24%	?	?
O=C(Cc1ccc(Cl)cc1)N1CCC2(CC1)NC(=O)N(c1ccccc1Cl)N2	3	-10%	i	-5%
CN1CCC(NC(=O)C(C)(C)Oc2nn(Cc3cccc(Cl)c3)c3ccccc23)CC1	14	?	?	?
COc1ccc(CN2CCCC23Cc2ccccc2CNC3=O)c(O)c1 (centres undefined)	-7	-10%	i	3%
O=C(O)Cn1ccc2cc(OCc3cccc(-c4cccc(C(F)(F)F)c4)c3)cnc21	-5	-6%[87.6 µM]	?	-7%[87.6 µM]
COCCCNc1ncnc2c1CN(C1CCCNC1)C(=O)CN2C (centres undefined)	-6	7%	?	2%
CN(C)C(=O)c1cc2cccnn2n1	1	21%[87.6 µM]	32µM*	2%[87.6 µM]
O=S1(=O)NCC2(CCN(Cc3ccc(Cl)s3)CC2)Oc2ncccc21	2	-21%	?	-8%
COc1ccccc1-n1cc(C(=O)N2CCC3(CCNC(=O)CC3)CC2)cn1	-11	44%	i	2%
COc1ccc([S+](=O)([O-])c2nnn3c2nc(NC2CC2)c2ccccc23)cc1	6	1%	89µM*	-1%
CCCN(Cc1cccs1)C(=O)Nc1cc(Cl)ccc1OC	.	.	i	.
Cn1ccc2c(C(=O)NCc3cccnc3)nc(-c3ccccc3C(F)(F)F)cc21	3	-6%[87.6 µM]	35µM*	-21%[87.6 µM]
CC(C)(C)c1ccc(C(=O)NCc2nnc3c(-c4nc(C5CC5)no4)cccn23)cc1	0	1%	?	-1%
Cc1ccc2nc(CO[C@H]3CN(C4CCCCC4)C[C@H]3F)[nH]c2c1	-7	-22%[87.6 µM]	?	1%[87.6 µM]
CN(C)CCNC(=O)C1(C)CN(Cc2ccccc2)Cc2ccc(Nc3ccccc3)nc21 (centres undefined)	4	?	i	-14%
O=C1NC2(CCCN(Cc3ccc(C(F)(F)F)cc3)C2)COc2ccccc21 (centres undefined)	24	-18%	25µM*	8%
COc1ncccc1-c1cccc(COc2ccc3c(cnn3CC[S+](C)(=O)[O-])c2)c1	-6	27%[87.6 µM]	32µM*	-18%[87.6 µM]
CCCCNC(=O)Cc1csc2nc(C)c(-c3cc(C)n(-c4ccccc4CC)n3)c(=O)n12	9	-15%	32µM*	-14%
COc1cccc(CNC(=O)C2CCCN2Cc2ccc(-c3cccc(OC)c3)cc2)c1 (centres undefined)	-9	16%	.	-14%
SMILES	IP6K1 inhibitor	SNCA expr inh	KDM5B inh	HEK293 viab
CN1C(=O)c2cccn2CC1CNC(=O)c1cc2ccccc2[nH]1 (centres undefined)	1	40%	16µM*	-6%
O=C(NCCc1ccc(Cl)cc1)c1nc2cccnc2n(Cc2ccccc2)c1=O	2	-6%	.	-9%
O=C(NCc1cccc(F)c1)c1ccc2c(c1)CC(=O)N2Cc1ccccc1	-3	13µM*	i	-2%
O=C(Nc1ccc(Cl)nc1)c1cnn2ncccc12	12	35%[87.6 µM]	40µM*	8%[87.6 µM]
CC1(CNc2ccccc2)COc2ccc(C(=O)NCc3cccs3)cc2N1 (centres undefined)	-3	?	?	-8%[87.6 µM]
Cc1ccc(C2(O)CCN(c3ncccc3C(F)(F)F)CC2)nc1	-11	-6%	i	5%
COc1ccc(NC(=O)c2cc3n(n2)CC(c2ccc4c(c2)OCO4)OC3)cc1Cl (centres undefined)	9	-12%	25µM*	-4%
CN(C)Cc1ccc(O)cc1	.	.	i	.
COc1ccc(Nc2ccnc(N3CCCC(C(=O)NC4CCCC4)C3)n2)cc1 (centres undefined)	7	-6%	.	-13%[12.5 µM]
CN(Cc1ccccc1)[C@H]1C[C@H]2CCOC[C@@]2(c2ccccc2)C1	6	.	.	.
Cn1ccnc1-c1ccc(N2CCC(C(O)Cc3ccccc3)CC2)nn1 (centres undefined)	5	-34%	28µM*	-13%
O=C(Nc1cccc(N2CCCC2=O)c1)C1CCN(S(=O)(=O)c2cc(Cl)ccc2Cl)CC1	.	.	i	.
CC(=O)N1C[C@@H]2CCCN3CCC[C@@H]([C@H]23)[C@H]1CCCC(=O)NCCCN1CCCCC1	10	12%	25µM*	-4%
O=C(Nc1cccc(C(F)(F)F)c1)c1cnc2c(c1)N(Cc1ccccc1)CCC2	2	-28%[87.6 µM]	7.1µM*	-16%[87.6 µM]
CCn1c(C)cc(-c2csc(NCc3ccccc3OC)n2)c1C	.	.	i	.
O=C(Cn1ccc2ccc(Cl)cc21)N1CCOCC1	.	.	i	.
COc1ccc(NC(=O)N2CCc3c(c4ccccc4n3C)C2)cc1	-20	87%	25µM*	-9%
CN(C)CCNC(=O)c1cc(-c2ccc(F)cc2)cc2ncn(C)c12	1	15%[87.6 µM]	28µM*	10%[87.6 µM]
CCN(CCn1cccn1)C(=O)c1ccc2nc(-c3ccc(F)cc3)cn2c1	1	1%	25µM*	0%
Cc1ccc2c(C)c(C(=O)Nc3ccc4c(c3)N(C)C(=O)CO4)oc2c1	.	.	i	.
c1ccc2c(-c3nn4c(C5CCCCC5)nnc4s3)c[nH]c2c1	.	.	i	.
COc1ccc(Nc2nccc3c(=O)cc(N4CCOCC4)oc23)cn1	-4	?	32µM*	?
O=C(Nc1ccc(S(=O)(=O)N(Cc2ccccc2)c2ccccc2)cc1)c1ccc(F)cc1	-28*	20%	i[11.5 µM]	3%
Cc1nn(CC(=O)NCCN2CCCCCC2)c(=O)c2nc(-c3ccccc3)sc12	24	23%	20µM*	-2%
O=C(N[C@H](Cc1ccccn1)C1CC(O)C1)c1n[nH]c2c1CCCC2 (some centres undefined)	13	-16%	i	-1%
